# System: PPARg:RXRa 90nM:30nM, anti-RXR (NR concentration 90 nM, RXRa partner concentration 30 nM)
# Assay: PBM binding z-score (relative to random genomic background probes); higher = stronger binding; sequences stand for … in GC…GCGATTGACAGCGTAGAATGAAGG
# Summary of the method: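 Antibodies against each partner of ligand-free nuclear receptor dimers (one per run) detected binding on custom Agilent 4×180K protein-binding microarrays after 1 h incubation. The double-stranded probes had 34-nt variable regions carrying direct-repeat seeds, single-nucleotide variants, half-site ablations and random human genomic background sequences. Binding z-scores, from regression-normalized fluorescence, use the random background probes as reference.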
row,Sequence,PBM binding z-score
1,TCTCGGAGGACACGAAGGTCAGAGCCTTCCAGAG,1.7
2,ACAGACAGGTGAGTGAAGGTAACGCAGCTGGACG,0.232
3,AGTCAAAGTTCAGGACGAGGTATCGTAAAGCACG,3.93
4,TCTAGTTGGTCACGGCGGTCACACACGACGGGTA,2.43
5,ACTGACGGGTCAACGAGGTTATAGCACGCGTATA,2.17
6,TCGAGTAGGTTAGGGGCAATCAGAATGGCGTCGA,2.42
7,AGAATGAGGTTAAGATCAGCGAAACAGAATACAT,1.74
8,TCAGACAAGTGAAGGTAACTCAGGTACGCAGTCG,2.94
9,ACTATTAGTTGACTTAGGGCAACCGCTACGACGC,-0.0911
10,ATGTGTAGGTTAAGGGTCATTCAGGTTGGTTCGC,9.9
11,CAAACTCGGTCACGAAAGGTCAAAGTCGAATGAC,5.51
12,ATATATAGGTTACATCCGGGTCATTCAGGCTATG,4.8
13,AGAATGAGGTTACCAAAGATCATGGAAACGCTTG,2.19
14,TTACCAAGCTGAAAGGTCGTTGATGCACGCCTTG,2.53
15,CTCGAAAGGTCGTGCTCAGCTGAGTATACCAAAC,2.38
16,ACCGAAAGGTCGACGAGGTGAGTATACACCGTTT,2.02
17,AGCATGAGGTTATTAAGATCAGGGAATTGCGGTC,0.454
18,AGAACGAGGGCAATGATTTGATAGCACGGGTGGC,0.557
19,TCATATAGGTAATACAGGTGACAGTCGGCATCTA,3.05
20,CCTAGCAGGCCAATCTGGGCCACTCAAGGCTTGA,-1.08

row,Sequence,PBM binding z-score
1,CCAAACAGGTGAGAAGGTAACTCAGCCTCGATTA,0.598
2,GTTAGTTGGTCAGTAAAAGGTCACACACCGGTCG,4.18
3,TCATATAGGTAAATGCTAGGGGAAAGTCCGATCT,3.25
4,CCTTACGGTTCACTCCAGGTTATAGCATCGGAGT,0.483
5,ACTAGCAGGCCAAGTTTGGGTCTCTCAAACAAAG,-0.853
6,TCGACTAGGTTAGTCGGGGCATTCAGCCAACATA,1.12
7,ATCTCTAGGTAACGAAGTTCAGTGAATGCCGAAC,0.766
8,CATACAGGGTCAGCCAGGCCAGAGTAGGGACGGC,2.01
9,ATATGAAGGTTAGCTGGGGTCATTCAGACTAGGC,2.37
10,ATCTCTAGGTAAAGATAGTTCAGCGAATGCAAAT,0.368
11,TATACAGGGTCAAAGCCCAGAGTACGAATGTCGA,4.51
12,TCTGCTAAGTCAACGATGGTCAGCTAATCTGCTA,0.924
13,ATATGTAGGTTACATCCGGGTTATTCAGGCTATG,3.64
14,CCTATTACTTGACCATAAGGGCAACCGAAGCTCG,0.247
15,CCTATTAGTTGACCATAAGGGCGACCGAAGCTCG,0.134
16,TCTAGTTGGTCACTGAGGTCACACACGACGGGTA,3.68
17,TCTGCTAGGTCAACGATGGTCAGCTCATCTGCTA,2.19
18,AGAATGAGGTTATACGCAGATCAGGGAAGAAAGT,1.45
19,TCTATTAGTTGTTTAGGGCAACCGAAACAGCGGA,2.99
20,CCCGACAGGTGAAAGGTAACTCAGTCTGGTACGC,5.61
